# Compound activity: PubChem, ICCB-Longwood Screening Facility, Harvard Medical School
# Hits are enriched below; roughly 1.4% of the tested compounds scored in any of these assays.
# MbtI inh = MbtI salicylate synthase inhibitors, primary screen, biochemical, fluorescence intensity; P9WFX0; purified MbtI enzyme, fluorescence intensity read-out; inhibition, % (concentration not given with the values); actives 0.89% (n = 100,000); AID 493033, 2011; in the data active means inhibition mostly above about 56%, no sharp cut-off; inactive means mostly below about 77%
# PV pol inh = poliovirus RdRp elongation inhibitors, primary screen, biochemical, fluorescence polarization, total intensity; poliovirus polymerase elongation; hits give low values; % elongation, % (compound at 16.7 µg/mL); actives 0.66% (n = 150,000); AID 588519, 2011; in the data active means % elongation below about 90%
# MenB inh = M. tuberculosis MenB inhibitors, primary screen, biochemical, absorbance; inhibition, % (concentration not given with the values); actives 0.43% (n = 100,000); 1,4-dihydroxy-2-naphthoyl-CoA synthase (Mycobacterium tuberculosis (strain ATCC 25618 / …; MenB enzyme assay, absorbance read-out; AID 540299, 2011; in the data active means inhibition above about 21%, passing the limit was not always enough
# Target sequence (P9WNP5 whole entry, looked up): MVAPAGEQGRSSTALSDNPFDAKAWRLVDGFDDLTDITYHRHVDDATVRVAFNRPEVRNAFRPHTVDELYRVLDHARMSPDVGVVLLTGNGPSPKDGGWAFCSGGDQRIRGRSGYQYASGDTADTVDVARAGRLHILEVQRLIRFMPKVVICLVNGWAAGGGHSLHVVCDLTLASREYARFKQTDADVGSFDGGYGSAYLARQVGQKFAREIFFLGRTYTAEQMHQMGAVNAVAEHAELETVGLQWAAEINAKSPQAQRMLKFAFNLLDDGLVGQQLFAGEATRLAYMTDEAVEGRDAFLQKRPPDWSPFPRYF
# AID504770 = growth inhibition of E. coli YBA685, primary screen, V. cholerae RctB inhibitors; E. coli YBA685 rctB-dependent plasmid, OD600 growth, 3 h; hits give low values; z-score (no concentration beside the values); actives 0.27% (n = 130,000); in the data active means z-score below about -2, passing the limit was not always enough
# An asterisk follows results filed as active; i = inactive; x = no result given.
SMILES,MbtI inh,PV pol inh,MenB inh,AID504770
O=C(O)COc1ncnc2ccccc12,10,104,27*,0.8
O=C1CC(N2CCCC2)C(=O)N1c1ccccc1 (configuration not stated),63*,103,-13,-1.1
COc1cc(C=C(C#N)C#N)ccc1O,59*,98,i,-0.15
O=C(c1ccco1)n1c(=S)nc2ccccn21,x,83*,-16,0
CN(C)c1ccc(NC(=O)c2ccccn2)cc1,11,99,-32,0
Cc1nc2c3ccccc3nc(NNC(=O)CCC(=O)N3CCN(c4ccc(F)cc4)CC3)n2n1,x,95,x,x
c1ccn2c(c1)nc1c2nc2ccccn21,77,101,-18,-0.55
COc1ccc(NS(=O)(=O)c2ccc3oc(SC/C(O)=C(\C#N)c4nc5ccccc5s4)nc3c2)cc1,42,106,-24,-0.85
CN1C(=O)C(=Cc2cccs2)C(=O)N(C)C1=S,16,103,-9,-0.75
C=CCSc1nnc(NC(=O)c2ccc3c(c2)SC2=NS(=O)(=O)CCN23)s1,104,100,-12,0.25
C=CCNC(=S)N1CCC(C(=O)c2ccc(C)cc2)CC1,2,101,-16,-0.15
Cc1nn(-c2ccccc2)c2c1P(=S)(N1CCOCC1)N(C)C(c1ccccc1)=N2 (configuration not stated),80,82*,-5,-0.5
CC(C)(C)c1cs/c(=N/c2ccccn2)n1-c1ccc(Cl)cc1,-11,102,-6,0.35
O=C1NCC(O)=C1/C=N/Nc1ccccc1,45,103,0,-4*
CCS(=O)(=O)c1ccc2oc(SCC(=O)N3CC(C)OC(C)C3)nc2c1 (configuration not stated),-10,106,20,-1.1
O=C(CSc1ncn[nH]1)Nc1ccc(S(=O)(=O)N2CCCCC2)cc1,8,104,-22,0.4
O=C1O[C@H](C(O)CO)[C@H](O)C1O (some centres not stated),-11,101,5,x
Cc1c2occ(C(C)(C)C)c2cc2c3c(c(=O)oc12)CCCC3,2,101,-5,1.5
CC1CN(C(C)(C)C)CCC1(O)c1ccccc1 (configuration not stated),-1,101,34*,0.9
O=C(O)c1ccc(CSc2nc(-c3ccccc3)cc(C(F)(F)F)n2)o1,11,101,-3,0.5
COc1cccc(C(=O)OC(C)C(=O)Nc2ccc(N(C)C)cc2)c1 (configuration not stated),-1,100,-37,1.6
O=c1[nH]c(CN2CCNCC2)nc2ccccc12,-123,98,-10,0.05
Cc1cccc(C)c1Nc1nn2c(=O)c3ccccc3nc2s1,51,88*,-33,-0.8
Cn1c2c(c(=O)n(C)c1=O)C(c1ccccc1)C(C#N)=C(N)O2 (configuration not stated),x,85*,-19,-2.3
Cc1nnc(NCc2ccco2)s1,6,99,-7,0.25
SMILES,MbtI inh,PV pol inh,MenB inh,AID504770
O=C(CCC(=O)c1cccs1)Nc1cc(Cl)cc(Cl)c1,-5,103,x,0.55
CCOc1ccc(N2C(=O)CC(N3CCCCC3CC)C2=O)cc1 (configuration not stated),55*,103,9,-0.05
O=c1cc(CNC2CCCCC2)c2ccccc2[nH]1,72,99,30*,0.4
NNC(=O)c1nn(-c2ccccc2)c(=O)c2c(N)scc12,41,91,1,0.35
O=C1CSCC(=O)N1c1ccc2c(c1)OCO2,x,x,x,-0.3
COC(=O)C1(C)Cc2c([nH]c3ccccc23)C(c2ccccc2)N1 (configuration not stated),x,x,x,0.05
Cn1nnnc1SCC(=O)N1c2ccccc2Sc2ccccc21,-9,104,-24,0.2
COc1ccccc1N1CCN(CCCNC(=O)CCc2c(C)nc3c(c2C)c(=O)n(C)c(=O)n3C)CC1,6,100,-5,0.2
N#CC(C#N)=C/C=C(\Sc1nnnn1-c1ccccc1)c1ccccc1,84*,98,-10,-0.35
CN(Cc1ccccc1)CN1C(=O)NC(C)(c2ccccc2)C1=O (configuration not stated),4,101,2,0.65
COc1ccccc1NC(CC(=O)c1ccccc1)C(=O)O (configuration not stated),x,106,-9,0.45
N#Cc1nc2[nH]c(-c3ccccc3)cc(=O)n2c1C#N,105,90*,-4,0.1
CCOc1ccc(N2C(=O)/C(=C/c3cccs3)C(=O)N(c3ccccc3)C2=S)cc1,73*,106,-22,-0.55
CN1C=C(c2ccccc2)N(c2ccccc2)C1,x,67*,-26,1.5
CC(C)(C)Sc1ccc(C(=O)O)s1,57*,x,x,-0.3
Cc1c(N=c2c(=O)c3ccccc3c2=O)c(=O)n(-c2ccccc2)n1C,9,63*,-44,1.8
CC(=O)N(CCC(c1ccccc1)c1ccco1)Cc1ccc(F)cc1 (configuration not stated),33,100,-29,0.8
C=C1C(C(=O)Nc2ccccc2N2CCOCC2)C1C(=O)Nc1ccccc1N1CCOCC1 (configuration not stated),-11,103,-26,0.25
COC(=O)COc1ccc(S(=O)(=O)N2CCCCC2)cc1C,5,100,10,0.1
O=C(Cc1nc2ccccc2[nH]1)Oc1ccccc1,x,75*,7,-1.6
CCOC(=O)[C@@H]1Nc2ccc(C(=O)O)cc2[C@@H]2C=CC[C@H]12,16,68*,-15,0.1
CC(C)(C)C1=NN(c2nc3ccc(Cl)cc3s2)C(=O)C1,60*,106,9,1.4
c1ccc(-n2nnnc2SSc2nnnn2-c2ccccc2)cc1,59*,98,-24,-0.7
CN(C)S(=O)(=O)c1ccc(=S)[nH]c1,95*,96,-53,-0.75
Cc1ccc(N2C(=O)c3ccccc3C2=O)cc1,-3,98,13,0
SMILES,MbtI inh,PV pol inh,MenB inh,AID504770
Cc1ccccc1OCCSc1nnc(-c2cccs2)o1,x,109,x,x
CCNC(=S)Nc1ccccc1,-8,101,-57,0.8
Cc1sc2nc(-c3ccccc3O)[nH]c(=O)c2c1C,x,75*,-11,-0.55
CCCOc1ccc(/C=C/C(=O)Nc2sc(C)c(C)c2C(=O)OCC)cc1OC,x,73*,x,x
COc1ccccc1NC(=O)CSc1nnc(N)s1,x,83*,x,x
CCO/C(C)=N\Oc1cc(=O)oc2ccccc12,-12,100,-15,-0.45
O=C1C2CN3CCN(C2)CC1(c1ccccc1)C3,0,x,x,1.8
CCSc1nnc(NC(=O)C23CC4CC(CC(C4)C2)C3)s1,x,x,x,0.95
Oc1ccc(Cl)cc1-c1csnn1,9,100,2,-2.2*
C#CCSc1n[nH]c(-c2ccccc2)n1,83*,102,-14,0.6
CN(C)c1ccc(/C=C/c2noc(-c3ccccc3O)n2)cc1,x,110,x,x
CC(C)Cn1c(=O)c2sccc2n2c(=S)sc(-c3ccccc3)c12,68*,95,-11,-1
